Assay outcomes deposited in PubChem BioAssay by Broad Institute.
The list is a sample of the results.
aSyn 5UTR act – Activators via SNCA 5'UTR binding, MLPCN; alpha-synuclein 5'UTR reporter, activators screen; activity score, % (tested at 7.5 µM), hits read low; 300,000 tested, 7.1% active; AID 1814, 2009; in the data active = activity score below about -60%
Of the large screens only hits and unclear results are named; the others gave an inactive call.

Cc1cc(C)c2nc(NCc3ccccc3O)sc2c1	aSyn 5UTR act -117.5
CC1CN(C(=O)c2ccc(-c3ccccc3Cl)o2)CC(C)O1 (stereo not drawn)	aSyn 5UTR act -64
CCN1C(=O)/C(=C/c2nc3ccccc3c(=O)n2-c2ccccc2)c2ccccc21	aSyn 5UTR act -104
O=C(COC(=O)c1ccccc1Cl)Nc1nccs1	aSyn 5UTR act -91.5
CCOC(=O)c1sc2nc(CSc3ccccc3)nc(N3CCCN(C)CC3)c2c1C	none
COCCSc1nnc(NC(=O)c2ccc3c(c2)OCO3)s1	aSyn 5UTR act -118
O=C1c2ccccc2NC(c2ccc3c(c2)OCO3)N1O (stereo not drawn)	aSyn 5UTR act -120.5
CCOc1ccc(C2=Nn3c(nnc3-c3ccccc3OC)SC2)cc1	none
CCOC(=O)c1ccc2[nH]c3c(c2c1)CCCCC3=O	aSyn 5UTR act -102
COc1cc2c(cc1NC(=O)c1ccco1)CCCC2	aSyn 5UTR act -278
COc1ccc(NS(=O)(=O)c2cc(-c3cnc(C4CC4)o3)ccc2C)cc1	none
COc1cc(N)ccc1C(=O)O	aSyn 5UTR act -76.0
Cc1ccc2c(COC(=O)c3ccccc3Br)cc(=O)oc2c1	aSyn 5UTR act -179.1
Cn1c(NCc2ccc(Cl)cc2)nc2ccccc21	aSyn 5UTR act -100.3
COc1ccc(N=C2O/C(=C/c3sc(=S)n(CC4CCCO4)c3O)N=C2C#N)cc1 (stereo not drawn)	aSyn 5UTR act -101
Cc1ccccc1C(=O)NC(=S)Nc1ncccn1	aSyn 5UTR act -66
Cc1cccc(NC(=O)c2ccc(OC3CSC3)cc2)c1	aSyn 5UTR act -177
OCCN1CCN(CC(O)COc2ccc(-c3ccccc3)cc2)CC1 (stereo not drawn)	aSyn 5UTR act -125.5
COc1cc2c(cc1NC(=O)CSc1nccn1C)oc1ccccc12	aSyn 5UTR act -229
COc1ccc(N=Cc2oc3ccc4ccccc4c3c2O)cc1	aSyn 5UTR act -223.2
CC(C)CC(=O)Nc1cccc(-c2cn3ccsc3n2)c1	aSyn 5UTR act -126
c1ccc(-c2noc(CC3CCCCC3)n2)cc1	aSyn 5UTR act -169
COc1ccc(-c2nn(-c3ccccc3)cc2CO)cc1	aSyn 5UTR act -86
C=CCn1cccc(C(=O)Nc2ccc(Cl)cc2)c1=O	aSyn 5UTR act -141
CC1CN(c2ccc([N+](=O)[O-])c(NCCOc3ccc(Cl)cc3)c2)CC(C)N1 (stereo not drawn)	none
COc1cc2sc(NC(=O)c3ccco3)nc2cc1Cl	aSyn 5UTR act -189.0
Cc1cc(NC(=O)CC#N)n(-c2nc3ccccc3[nH]2)n1	aSyn 5UTR act -70.8
CN(Cc1ccsc1)C(=O)Cn1cc(Br)ccc1=O	aSyn 5UTR act -97
Fc1ccc(Cc2nnc(-c3cccs3)o2)cc1	aSyn 5UTR act -114
CCOC(=O)C(C)On1c(-c2cccc(Cl)c2)nc2ccc([N+](=O)[O-])cc21 (stereo not drawn)	aSyn 5UTR act -62.0
COCc1nnc(NC(=O)c2sc3ccccc3c2Cl)s1	aSyn 5UTR act -102
Cc1c(OCc2ccccc2)cccc1OCc1ccccc1	aSyn 5UTR act -71
COCCn1c(-c2ccccc2)cnc1N	aSyn 5UTR act -82.7
CCCCCN=C(N)N/N=C/c1c[nH]c2ccc(OC)cc12	none
COc1ccc2cnn(-c3ccc(OC(F)(F)F)cc3)c(=O)c2c1OC	aSyn 5UTR act -90
Clc1cccc(Cl)c1CSc1cc2c(nn1)-c1ccccc1CC2	aSyn 5UTR act -83.0
COc1ccc(COC(=O)N/N=C/c2cccs2)cc1	aSyn 5UTR act -66
Oc1ccc(-c2nnc(-c3ccc(O)cc3)nn2)cc1	aSyn 5UTR act -109.2
O=C(/C=C/c1ccco1)NC1=NCCS1	aSyn 5UTR act -108.2
CC(/C=N/N1CCN(c2ccccn2)CC1)=C\c1ccccc1	aSyn 5UTR act -133.7
CCCCCN1CC(O)=C(c2nc3ccccc3[nH]2)C1=N	aSyn 5UTR act -116.5
Cc1[nH]c2ccccc2c1C(=O)/C=C/c1ccccc1	aSyn 5UTR act -98
C/C(=C\C(=O)c1ccc(Br)cc1)Nc1cccc(Cl)c1	aSyn 5UTR act -79.8
Nc1c(C(=O)NCC2CCCO2)c2nc3ccccc3nc2n1-c1ccccc1 (stereo not drawn)	none
COCc1cc(C)nc(SCC(=O)c2ccc(O)c(O)c2)c1C#N	aSyn 5UTR act -79.8
C/C(=N\NC(=O)c1ccn[nH]1)c1cn(C)nc1C	aSyn 5UTR act -98
Cc1cc(C)c2c(N)c(C(=O)Nc3ccccc3F)sc2n1	aSyn 5UTR act -157
c1ccc(-c2ncc3c(ccc4ccccc43)n2)cc1	none
N#C/C(=C/c1ccc(N2CCOCC2)o1)c1ccc(Br)cc1	aSyn 5UTR act -284
Clc1ccc(-c2nnc(-c3ccc(Br)o3)o2)c(Cl)c1	aSyn 5UTR act -192
Cc1cccc(Nc2nc3c(s2)CCCC3)c1	aSyn 5UTR act -257
COc1ccc(Oc2cnc3ccccc3n2)cc1	aSyn 5UTR act -64.5
COc1ccc(-c2nc3ccccn3c2CN2CCN(c3ccccc3F)CC2)cc1	aSyn 5UTR act -76
N#C/C(=C/Nc1ccccc1)c1ccsc1	aSyn 5UTR act -79
Cc1c(C(=O)Nc2cccc3cccnc23)oc2ccccc12	aSyn 5UTR act -118
COCC(=O)Nc1ccccc1C(=O)Nc1ccc(OC)cc1	aSyn 5UTR act -90
COc1cccc(Cn2c(N)c(C#N)c3nc4ccccc4nc32)c1OC	none
N=c1oc2ccccc2cc1-c1nc(-c2ccc(Cl)cc2)cs1	aSyn 5UTR act -82
COc1ccccc1NC(=S)NNC(=O)c1ccccc1	aSyn 5UTR act -101
C/C(NC(=O)c1ccccc1F)=C1\C(=O)C[C@@H]2[C@H]1C2(C)C	aSyn 5UTR act -174.4
COc1ccc2c(c1)CCc1c-2nc2ccccc2c1N1CCOCC1	aSyn 5UTR act -87
c1ccc2oc(NC3=NCN(CC4CCCO4)CN3)nc2c1 (stereo not drawn)	aSyn 5UTR act -93.7
CC(=O)Nc1ccc(-c2cn3ccsc3n2)cc1	aSyn 5UTR act -71
Cc1ccc(-c2nn(-c3ccccc3)cc2NC(=O)CCl)cc1	aSyn 5UTR act -71
Cc1ccc(C(=O)Nc2cnc3sc(C)nn3c2=O)cc1	aSyn 5UTR act -99.7
CCCCN(C)S(=O)(=O)c1ccc(C(=O)Nc2nnc(-c3cccs3)o2)cc1	none
O=C(CSc1ncnc2c1oc1ccccc12)c1cccs1	aSyn 5UTR act -125.2
COc1ccc(/C=C/c2nnc(NC(=O)C(C)(C)C)s2)cc1	aSyn 5UTR act -96.0
O=C(O)c1cccc(NC2=Nc3cccc4cccc2c34)c1	aSyn 5UTR act -114
Cc1ccc(/C=N\NC(=O)c2csnn2)cc1	aSyn 5UTR act -69.3
COc1ccc(C(=O)C(CCC(CNC(C)(C)C)C(=O)c2ccc(OC)cc2)CNC(C)(C)C)cc1 (stereo not drawn)	none
O=C(N/N=C/c1cc2c(cc1Br)OCO2)c1c[nH]c2ccccc12	aSyn 5UTR act -82
O=C(Nc1ccc(-c2nc3ccccc3[nH]2)cc1)c1ccco1	aSyn 5UTR act -133.4
Cc1ccc(-c2cc(C(=O)Nc3nn[nH]n3)c3ccccc3n2)cc1	aSyn 5UTR act -69
CCOc1ccc2c(c1)sc(=NC(=O)C1CC1)n2C	aSyn 5UTR act -215
CCOc1ccc2nc(N3CCC(C(=O)N4CCN(c5ncccn5)CC4)CC3)sc2c1	aSyn 5UTR act -75
Cc1ccc(N=Nc2c(C)[nH]n(-c3ccccc3)c2=O)c(C)c1	aSyn 5UTR act -78
CCC(=O)Nc1ccc2nc(C3CC3)n(Cc3ccc(C(C)(C)C)cc3)c(=O)c2c1	aSyn 5UTR act -150
O=C(c1ccc(-c2ccccc2)cc1)N1CCCC1	aSyn 5UTR act -87.7
COc1ccc(C(=O)Nc2ccc(N3CCCCC3)cc2)cc1Br	aSyn 5UTR act -63
O=C(NCCCN1CCCC1=O)C(=O)Nc1cccc(F)c1	aSyn 5UTR act -107
CCn1c(C)c(C)c2cc(C(=O)Nc3cccc(Cl)c3)ccc21	aSyn 5UTR act -117.4
COc1ccc2c(/C=N/Nc3ccc(C(=O)O)cc3)c[nH]c2c1	aSyn 5UTR act -135
